The supplement of paper PMC6897291

Test system: RIVA
Assay: growth inhibition by drug plus 177Lu-lilotomab satetraxetan (1 - RLU/untreated control) (fraction); higher = stronger inhibition
Settings: 177Lu-lilotomab satetraxetan 0.5 ug/ml
Procedure: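 RIVA (RI-1) ABC-DLBCL cells were pretreated or not for 18 h with 0.5 ug/ml 177Lu-lilotomab satetraxetan (600 MBq/mg), washed and seeded (3000 cells/well) on 384-well plates pre-printed with the Selleck Cambridge Cancer Compound library. Viability was read by RealTime-Glo luminescence on days 3-6 after seeding. Effect = 1 - RLU/mean RLU of the 48 untreated no-drug control wells per plate; Bliss score = (M-E)/(1-Fa).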

Compound | growth inhibition by drug plus 177Lu-lilotomab satetraxetan (10 nM, time (day): 3) | growth inhibition by drug plus 177Lu-lilotomab satetraxetan (10 nM, time (day): 4) | growth inhibition by drug plus 177Lu-lilotomab satetraxetan (10 nM, time (day): 5) | growth inhibition by drug plus 177Lu-lilotomab satetraxetan (10 nM, time (day): 6) | growth inhibition by drug plus 177Lu-lilotomab satetraxetan (100 nM, time (day): 3) | growth inhibition by drug plus 177Lu-lilotomab satetraxetan (100 nM, time (day): 4) | growth inhibition by drug plus 177Lu-lilotomab satetraxetan (100 nM, time (day): 5) | growth inhibition by drug plus 177Lu-lilotomab satetraxetan (100 nM, time (day): 6)
C[C@@H]1CN(CC(=O)Nc2ccc3c(c2)Cc2cccc(-c4cc(=O)cc(N5CCOCC5)o4)c2S3)C[C@H](C)O1 | 0.275 | 0.441 | 0.452 | 0.479 | 0.232 | 0.357 | 0.37 | 0.373
COc1ccc(-c2ccc3c(N4CCOCC4)nc(N4C[C@@H](C)O[C@@H](C)C4)nc3n2)cc1CO | 0.514 | 0.598 | 0.603 | 0.621 | 0.475 | 0.552 | 0.55 | 0.529
O=C(O)c1ccc2cc(-c3ccc(O)c(C45CC6CC(CC(C6)C4)C5)c3)ccc2c1 | 0.642 | 0.675 | 0.699 | 0.702 | 0.404 | 0.512 | 0.518 | 0.526
COCC[n+]1c2c(n(Cc3cnccn3)c1C)C(=O)c1ccccc1C2=O | 0.988 | 0.985 | 0.986 | 0.986 | 0.986 | 0.989 | 0.989 | 0.989
CC(NC(=O)c1ccccc1/N=C/c1c(O)ccc2ccccc12)c1ccccc1 (stereo not given) [Sirtinol] | 0.345 | 0.472 | 0.506 | 0.526 | 0.436 | 0.523 | 0.536 | 0.529
